# Laboratory results from PubChem BioAssay (NCI).
# This is part of a sample that, as a whole, favours compounds with a hit. Of some 83,000 tested, about 20% had one in any assay.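 Plates (96-well) were seeded with cells, treated with compound at one concentration, and incubated for 48 hours before percent growth was determined.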 A number with no mark means an inactive call. The source made the active and inactive calls. The calls were made as follows: active = growth percent below 10; inactive = the rest.
# How the values were obtained:
# Experiment in all cases: NCI-60 one-dose screen, 48 h (100 = growth as untreated, 0 = no growth, -100 = all killed)
# Conditions in all cases: 10 µM unless noted
# NCI-H23 lung = system: NCI-H23 lung
# NCI-H226 lung = system: NCI-H226 lung
# NCI-H322M lung = system: NCI-H322M lung
# HOP-62 NSCLC = system: HOP-62 NSCLC
# NCI-H460 lung = system: NCI-H460 lung
# HOP-92 NSCLC = system: HOP-92 NSCLC
# NCI-H522 lung = system: NCI-H522 lung
# A549/ATCC NSCLC = system: A549/ATCC NSCLC
# 786-0 renal = system: 786-0 renal
# COLO 205 colon = system: COLO 205 colon
# DU-145 prostate = system: DU-145 prostate
# K-562 leukemia = system: K-562 leukemia
# MALME-3M melanoma = system: MALME-3M melanoma
# MDA-MB-231 breast = system: MDA-MB-231 breast
# RXF 393 renal = system: RXF 393 renal
# SF-268 CNS = system: SF-268 CNS
# SF-295 CNS = system: SF-295 CNS
# SF-539 CNS = system: SF-539 CNS
# UACC-257 melanoma = system: UACC-257 melanoma
# M14 melanoma = system: M14 melanoma
Compound,growth (NCI-H23 lung),growth (NCI-H226 lung),growth (NCI-H322M lung),growth (HOP-62 NSCLC),growth (NCI-H460 lung),growth (HOP-92 NSCLC),growth (NCI-H522 lung),growth (A549/ATCC NSCLC),growth (786-0 renal),growth (COLO 205 colon),growth (DU-145 prostate),growth (K-562 leukemia),growth (MALME-3M melanoma),growth (MDA-MB-231 breast),growth (RXF 393 renal),growth (SF-268 CNS) [%],growth (SF-295 CNS),growth (SF-539 CNS),growth (UACC-257 melanoma) [%],growth (M14 melanoma)
COc1ccc2[nH]c(O)c(N=NC(=O)c3ccc4nc(-c5ccc(Cl)cc5)[nH]c4c3)c2c1,65.6%,77.5%,85.9%,48.9%,101%,73.3%,35.3%,113%,90.6%,18%,65.6%,41.8%,33.4%,23.9%,43.4%,27.3,103%,67.6%,100,59.4%
COC(=O)c1cccc(Oc2ccc(NC(=O)Nc3cc(C(F)(F)F)ccc3F)cc2)c1,69.3%,57.5%,91.1%,-8.81% (active),30.6%,40.7%,49.8%,47%,47.3%,88.2%,78.8%,59.5%,77.7%,40%,41.4%,50.2,58.8%,34.1%,90.8,84.9%
C[C@@H](Nc1c(C#N)cnc2ccc(-c3cnc4[nH]ncc4c3)cc12)c1ccccc1,21%,-1.92% (active),-2.29% (active),35.4%,15.4%,-11.3% (active),13.1%,5.68% (active),11%,84.2%,12.3%,22.4%,-2.53% (active),9.96% (active),-15.1% (active),25.7,-0.0923% (active),7.78% (active),32.5,29.9%
Oc1ccc(F)c(Nc2nc(SCCN3CCOCC3)nc3c2cnn3CC(Cl)c2ccc(Br)cc2)c1 (stereo not given),26.3%,29.2%,80.2%,30.3%,3.31% (active),1.93% (active),29.2%,23.9%,61.2%,94.6%,34%,-3.32% (active),1.03% (active),-17.6% (active),-48.4% (active),24.1,2.35% (active),17.3%,14.4,18.8%
CCCSc1nnc(-c2c(C)nc3sccn23)o1,90.5%,66.6%,73.9%,112%,97.9%,73.8%,98.7%,98.2%,92.8%,118%,96.7%,88.4%,104%,74.6%,82.9%,89.1,87.1%,90.9%,93.6,99.6%
N/C(=N\c1nc2ccc([N+](=O)[O-])cc2s1)NC(=O)Nc1ccccc1Cl,44.6%,23.7%,61.7%,51.3%,11.3%,17.2%,5.69% (active),9.92% (active),-32% (active),49.3%,45.5%,13%,-17.1% (active),15%,25%,56.1,58.5%,11.1%,89.6,62.8%
N#CC1=C(c2ccco2)Nc2c(c(-c3ccccc3)nn2-c2ccccc2)C12C(=O)Nc1ccc(Br)cc12 (stereo not given),70.6%,67.2%,86.9%,10.5%,1.16% (active),52.4%,31.8%,1.5% (active),43.4%,86.9%,70.5%,21.2%,90.7%,33.2%,70.2%,49.1,72.5%,-33% (active),73.1,42%
O=C(N/N=C/c1ccc(Cl)cc1)c1ccc(OCc2nc3ccc(Cl)cc3[nH]2)cc1,4.91% (active),77.4%,71.3%,-41.6% (active),-82.3% (active),19.6%,7.51% (active),-60.1% (active),-63.1% (active),4.04% (active),-36.1% (active),14.6%,37.5%,6.26% (active),-10% (active),82.1,13.8%,67.6%,24.8,-14.1% (active)
